# Results: PubChem BioAssay (NCATS)
# Inconclusive results are not listed. Where a call stands in place of a potency, no number is given. Activity calls are given as the source filed them. Unless noted, calls follow the shape of the dose curve; as a rule, active = well fitted curve in the direction sought with a large enough effect; inconclusive = small, poorly fitted or top-dose-only effect, or another doubt; inactive = no such curve, though single readings can be large; an effect the other way counts as inactive or inconclusive.
# Key:
# [1] = target: Cytochrome P450 1A2 (Homo sapiens) (UniProt P05177); test: p450-cyp1a2 (AID 410; calls by dose curve); settings: recombinant CYP1A2, luciferin-ME demethylation, luminescence; series mostly up to 57 µM
# Cytochrome P450 1A2 (Homo sapiens), sequence (P05177 whole entry, looked up): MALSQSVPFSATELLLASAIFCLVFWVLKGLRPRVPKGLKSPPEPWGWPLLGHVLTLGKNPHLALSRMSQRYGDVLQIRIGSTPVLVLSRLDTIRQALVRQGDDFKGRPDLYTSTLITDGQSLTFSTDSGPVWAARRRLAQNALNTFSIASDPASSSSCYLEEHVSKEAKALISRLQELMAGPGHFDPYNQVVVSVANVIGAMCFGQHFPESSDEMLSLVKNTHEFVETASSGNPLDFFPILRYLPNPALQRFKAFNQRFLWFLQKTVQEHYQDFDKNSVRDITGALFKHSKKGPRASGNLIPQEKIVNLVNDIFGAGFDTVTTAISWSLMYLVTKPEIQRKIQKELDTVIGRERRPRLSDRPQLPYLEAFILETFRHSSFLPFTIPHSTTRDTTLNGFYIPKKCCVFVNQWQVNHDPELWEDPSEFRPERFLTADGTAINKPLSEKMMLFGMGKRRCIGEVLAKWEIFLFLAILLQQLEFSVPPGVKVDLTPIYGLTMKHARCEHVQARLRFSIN
# Outline: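 20nM CYP1A2 with 100uM Luciferin-ME (at Km) in 100mM KPO4; compound preincubated 10 min, NADPH regeneration added, 60 min at room temperature. Luciferin quantified by luminescence after detection reagent; normalized to 57 uM furafylline.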
# [2] = qHTS Assay for Identification of Small Molecule Antagonists for NFkB Signaling Pathway (AID 895; active = well fitted inhibition curve with a large enough effect in the signal ratio, with a control signal flat, not every such curve was filed as active; the % refers to the signal ratio; also: potency is read from the fitted curve at half-maximal effect); settings: NFkB beta-lactamase reporter cells, FRET ratio 460/530; series mostly up to 38.3 µM
# Outline: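 ME-180 NFkB-bla cells (beta-lactamase under NFkB response element), plated overnight, treated with compound then 10 pM TNF alpha (about EC50) for 5 hrs at 37 C. LiveBLAzer FRET read at 460/530 nm emission, 405 nm excitation.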
# [3] = target: Muscarinic acetylcholine receptor M1 (Rattus norvegicus) (UniProt P08482); test: qHTS Assay for Antagonists of Acetylcholine Muscarinic M1 Receptor: Measurement of IP-One Response (AID 944); settings: CHO-M1 cells, IP-One HTRF, antagonist mode; series mostly up to 46.1 µM; also: nearly all actives have a fitted effect of over 75% in size
# Muscarinic acetylcholine receptor M1 (Rattus norvegicus), sequence (P08482 whole entry, looked up): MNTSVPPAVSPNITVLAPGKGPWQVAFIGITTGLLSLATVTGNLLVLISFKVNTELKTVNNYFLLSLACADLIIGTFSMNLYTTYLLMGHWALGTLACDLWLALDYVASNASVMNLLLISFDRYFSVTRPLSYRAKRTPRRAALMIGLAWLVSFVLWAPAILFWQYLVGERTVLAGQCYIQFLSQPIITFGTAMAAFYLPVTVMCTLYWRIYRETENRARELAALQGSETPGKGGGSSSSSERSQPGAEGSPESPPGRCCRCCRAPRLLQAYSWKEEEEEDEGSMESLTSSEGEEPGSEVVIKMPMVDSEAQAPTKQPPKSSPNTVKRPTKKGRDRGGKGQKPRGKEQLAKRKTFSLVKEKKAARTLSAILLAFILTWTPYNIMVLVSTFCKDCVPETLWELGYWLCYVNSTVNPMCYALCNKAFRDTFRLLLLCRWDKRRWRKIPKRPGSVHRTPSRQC
# Outline: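 CHO cells stably expressing rat M1, pretreated 10 min with compound, then stimulated 30 min with carbachol at EC80 (200 nM) in LiCl-containing buffer pH 7.4; IP1 accumulation read by HTRF competition (665/620 nm).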
# [4] = target: Pyruvate kinase PKM (Homo sapiens) (UniProt P14618); test: qHTS Assay for Inhibitors of Human Muscle Pyruvate Kinase (AID 958); settings: purified human PKM enzyme activity; series mostly up to 57.5 µM
# Pyruvate kinase PKM (Homo sapiens), sequence (P14618 whole entry, looked up): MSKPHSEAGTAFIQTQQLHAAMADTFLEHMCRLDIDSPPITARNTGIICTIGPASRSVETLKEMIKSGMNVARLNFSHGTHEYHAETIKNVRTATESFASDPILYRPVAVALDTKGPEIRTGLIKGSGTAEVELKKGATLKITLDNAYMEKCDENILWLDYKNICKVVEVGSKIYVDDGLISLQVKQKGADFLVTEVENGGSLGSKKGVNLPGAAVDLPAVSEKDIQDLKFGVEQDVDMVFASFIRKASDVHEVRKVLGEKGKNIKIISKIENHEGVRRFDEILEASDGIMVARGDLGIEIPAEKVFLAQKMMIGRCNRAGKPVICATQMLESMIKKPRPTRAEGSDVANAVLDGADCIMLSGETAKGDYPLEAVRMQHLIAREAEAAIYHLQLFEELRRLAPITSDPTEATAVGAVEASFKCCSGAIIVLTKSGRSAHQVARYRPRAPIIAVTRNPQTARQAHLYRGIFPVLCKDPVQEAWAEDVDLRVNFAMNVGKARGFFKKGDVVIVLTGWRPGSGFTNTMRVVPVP
# Outline: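 PKM2, human, >95% pure, 0.1 nM; PEP 0.5 mM (Km), ADP 0.1 mM; 50 mM imidazole pH 7.2, 50 mM KCl, 0.01% Tween 20, 0.05% BSA; 1 h RT; luciferase luminescence readout.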
# [5] = test system: DIV14; test: qHTS profiling for inhibitors of Plasmodium falciparum proliferation (AID 504749); also: nearly all actives have a fitted effect of over 60% in size; settings: P. falciparum in erythrocytes, SYBR Green DNA, 72 h; series mostly up to 28.7 µM
# Outline: (§1)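 P. falciparum-infected erythrocytes (0.3% parasitemia, 2.5% hematocrit) incubated with compound 72 h at 37 C, 5% CO2. Parasite DNA detected by SYBR Green after lysis, overnight at room temperature; normalised to 0.29 uM artemisinin and DMSO.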
# [6] = test system: DIV17; test: as above; settings: P. falciparum in erythrocytes, SYBR Green DNA, 72 h; series mostly up to 28.7 µM
# Outline: as §1
smiles,measurement,setting,value
CCCC[C@@H]1C[C@H]1C(NP(=O)(c1ccccc1)c1ccccc1)c1ccc(Cl)cc1 (stereo partly specified),Potency,[1],inactive
Oc1cc2c(cc1O)[C@H]1c3ccccc3CN[C@@H]1CC2,Potency,[2],6.31 µM (active)
same,Potency,[3],inactive
same,Potency,[4],inactive
COc1ccc2c3c1O[C@H]1[C@@H](O)C=C[C@H]4C(C2)NCCC341 (stereo partly specified),Potency,[5],inactive
same,Potency,[6],inactive
